# High-throughput results (PubChem)
# EPAC1 antagonist: blocks human EPAC1 exchange factor | O95398 | EPAC1 GEF assay, Rap1b-BODIPY-GDP exchange fluorescence | Potency, µM (titrated, usually from 115 µM), without a hit: top-dose activity change, negative = inhibition, hits mostly inhibitors | 360,000 tested, 0.14% active | AID 720709;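 note: plate controls were vehicle for no effect and positive control for full effect; nearly all actives have a fitted effect of over 50% in size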
# BRCA1 expr act: increases BRCA1 expression. Potency, µM (highest dose often 46.1 µM), inactives show at the top dose activation, actives largely listed as activators. 380,000 tested, 1.1% active. MCF7-BRCA1-FFLuc reporter, luminescence, 48 h; response scale: scaled: vehicle 0%, 10 µM genistein 100%; note: nearly all actives have a fitted effect of over 80% in size
#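 First, MCF7-BRCA1-FFLuc cells (2000/well) attach for 2 h; next, compounds are pin-added and incubated 48 h at 37 °C; finally, luciferase reagent is added and luminescence read after 15 min.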
# EPAC2 agonist: activates human EPAC2 exchange factor; EPAC2 activation, biochemical qHTS; response scale: 100% = 6.5 mM cAMP response; Potency, µM (doses to about 154 µM), for inactives: at the top dose activation, hits mostly activators; 360,000 tested, 0.079% active; AID 720711; note: nearly all actives have a fitted effect of over 50% in size
# Target sequence (Q8WZA2 whole entry, looked up): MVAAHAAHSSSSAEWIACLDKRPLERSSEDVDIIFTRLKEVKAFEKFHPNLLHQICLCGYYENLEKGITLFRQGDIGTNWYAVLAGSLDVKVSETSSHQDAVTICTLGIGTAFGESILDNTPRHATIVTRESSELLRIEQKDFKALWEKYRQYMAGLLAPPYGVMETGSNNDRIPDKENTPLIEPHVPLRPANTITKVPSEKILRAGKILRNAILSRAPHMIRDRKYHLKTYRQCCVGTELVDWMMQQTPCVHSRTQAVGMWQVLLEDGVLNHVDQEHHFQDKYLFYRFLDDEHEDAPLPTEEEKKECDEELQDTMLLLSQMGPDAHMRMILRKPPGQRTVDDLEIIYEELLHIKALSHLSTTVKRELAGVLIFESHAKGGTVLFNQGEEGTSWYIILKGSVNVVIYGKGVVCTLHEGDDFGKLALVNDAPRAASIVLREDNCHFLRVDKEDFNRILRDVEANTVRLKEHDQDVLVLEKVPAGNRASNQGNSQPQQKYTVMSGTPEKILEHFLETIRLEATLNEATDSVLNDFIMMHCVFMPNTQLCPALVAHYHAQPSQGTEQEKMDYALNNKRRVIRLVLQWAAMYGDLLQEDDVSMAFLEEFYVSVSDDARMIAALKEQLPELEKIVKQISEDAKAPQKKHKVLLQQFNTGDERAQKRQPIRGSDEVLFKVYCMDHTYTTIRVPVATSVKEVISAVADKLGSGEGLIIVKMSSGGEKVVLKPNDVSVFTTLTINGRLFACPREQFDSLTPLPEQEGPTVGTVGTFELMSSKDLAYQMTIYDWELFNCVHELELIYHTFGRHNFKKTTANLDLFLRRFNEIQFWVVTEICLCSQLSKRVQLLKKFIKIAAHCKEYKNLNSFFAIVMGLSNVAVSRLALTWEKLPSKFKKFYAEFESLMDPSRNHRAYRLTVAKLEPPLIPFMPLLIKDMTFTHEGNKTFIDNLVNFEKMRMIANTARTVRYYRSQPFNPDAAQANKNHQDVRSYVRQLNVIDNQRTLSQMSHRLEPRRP
#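 Guanine nucleotide exchange by EPAC2 is measured as reduced fluorescence of BODIPY-GDP once it is released from 250 nM Rap1B. Plates are read kinetically for 30 min at room temperature; results are scaled to 6.5 mM cAMP.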
# EPAC1 ag: activates human EPAC1 exchange factor | O95398 | EPAC1 agonist qHTS, biochemical assay; response scale: 100% = response to 6.5 mM cAMP | Potency, µM (doses to about 154 µM), for inactives: at the highest dose activation, most hits filed as activators | 360,000 tested, 0.073% active; note: nearly all actives have a fitted effect of over 60% in size
#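 Nucleotide exchange by EPAC1 (100 nM) on Rap1B–BODIPY-GDP (250 nM) in the presence of 50 uM GDP is tracked fluorescently at 480/540 nm over 30 min. Signals are normalized to a 6.5 mM cAMP control.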
# EPAC2 antag: antagonists of human EPAC2. Potency, µM (series often up to 114 µM), for inactives: at the highest dose activity, negative = inhibition, hits mostly inhibitors. EPAC2 GEF exchange of Rap1B-BODIPY-GDP, fluorescence. Q8WZA2. 360,000 tested, 0.18% active; note: % is set by controls: 0 for no effect and ±100 for the full control effect; nearly all actives have a fitted effect of over 45% in size
# RGS4 inhibitor: blocks human RGS4-accelerated GTP hydrolysis. Transcreener GDP fluorescence polarization, RGS4-accelerated GTP hydrolysis. 390,000 tested, 0.039% active. Potency, µM (highest dose often 114 µM), without a hit: at the highest dose activity change, negative = inhibition, most hits filed as inhibitors. AID 504845; note: % is set by controls: 0 for no effect and ±100 for the full control effect; nearly all actives have a fitted effect of over 75% in size
#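 MLSMR compounds (23 nl, pin-transferred) preincubated 10 min at room temperature with a 500nM (2x) first reagent, then RGS4 at 900nM (2x) plus Transcreener GDP mix added; fluorescence polarization (620/688 nm) read before and after 90 min at 30 °C.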
# An asterisk follows results filed as active; ? = inconclusive; . = no result shown; ! = repeats disagree. Hits are enriched below; roughly 1.3% of the tested compounds scored in any of these assays. Calls come from the whole dose curve; as a rule, active = well fitted curve in the direction sought with a large enough effect; inconclusive = small, poorly fitted or top-dose-only effect, or another doubt; inactive = no such curve, though single readings can be large; an effect the other way counts as inactive or inconclusive. Potency is the fitted concentration of half-maximal effect.
SMILES,EPAC1 antagonist,BRCA1 expr act,EPAC2 agonist,EPAC1 ag,EPAC2 antag,RGS4 inhibitor
O=C(O)CN1C(=O)/C(=C\c2cc(Br)ccc2OCc2ccc(Cl)cc2)SC1=S,?,2%,-2%,-2%,50µM*,?
CCC(Oc1ccccc1)C(=O)Nc1ccccc1N1CCCCC1 (configuration not stated),3%,0%,7%,-3%,13µM*,-6%
Cn1c(=O)c2c(ncn2CC(=O)Nc2nc(-c3ccccc3Cl)cs2)n(C)c1=O,4%,-65%,-11%,-2%,0%,-21%
CCCCn1cnc2c(SCCc3ccccc3)nc(N)nc21,-12%,61%,6%,5%,-8%,11%
O=C(NN=Cc1ccc2c(c1)OCO2)C1CC1,-21%,7.1µM*,25%,-1%,-20%,-19%
COc1cc2c(cc1OC)C(=O)C(c1ccc3c(c1)OCO3)CC2 (configuration not stated),15%,6%,-5%,1%,-12%,.
CC(=O)Nc1cccc(NC(=O)c2ccc(COc3ccccc3)cc2)c1,-3%,2.2µM*,-1%,5%,2%,-1%
Cc1ccc(OCC(=O)Nc2ccc(-c3nc4ccc(C)cc4o3)cc2)cc1,.,0.89µM*,.,.,.,-5%
CN1C(=O)c2cccc3c(Cl)ccc(c23)C1=O,6%,29%,8%,-1%,1%,3%
O=C(NC1CCCCC1)N1CCN(Cc2nc3ccccc3c(=O)[nH]2)CC1,5%,14%,3%,-1%,27%,-43%
O=C(COc1ccc(F)cc1)Nc1nc2c(s1)CCCC2,-13%,13µM*,-2%,8%,-7%,6%
Cc1ccc(NC(=O)c2ccccc2)cc1,10%,3.5µM*,4%,9%,-4%,-1%
CSc1ccccc1NC(=O)Nc1ccccc1,2%,65%,11%,-3%,-1%,-15%
Cc1ccc(S(=O)(=O)N2CCN(C(=O)CSc3nc(N)cc(=O)[nH]3)CC2)c(C)c1,0%,4%,3%,12%,-5%,-13%
CC(=O)Cn1cnc2c(cnn2-c2ccc(C)c(C)c2)c1=O,7%,5µM*,5%,6%,-3%,-15%
CCCCc1ccc(NC(=O)CC(C)=O)cc1,-13%,45%,-3%,0%,-3%,-18%
c1ccc(-c2ccc3ccccc3n2)cc1,6%,11µM*,15%,2%,-12%,7%
COC(=O)C1(Cc2ccccc2)NC(c2ccc(F)cc2)C2C(=O)N(C)C(=O)C21 (configuration not stated),11%,-22%,7.9µM*,-8%,-2%,-14%
O=C(NCCSc1ccccc1)c1ccccc1Cl,-8%,2.8µM*,9%,2%,-23%,19%
Cc1ccccc1CN1CCc2cc([N+](=O)[O-])ccc21,15%,-17%,18%,17%,6%,4%
N/C(=N\OC(=O)Oc1ccccc1)c1cccc([N+](=O)[O-])c1,-19%,-20%,-2%,-5%,6%,22%
Cc1nn(-c2ccccc2)c(Cl)c1/C=C1\SC(=S)N(CCCCCC(=O)O)C1=O,-9%,-38%,6%,12%,40µM*,-43%
Cc1cccc(NC(=O)c2sc3nc(N)c(C#N)cc3c2N)c1,0%,3.2µM*,0%,6%,-15%,-16%
Cn1c(=O)c2c(-c3ccccc3)n(-c3ccccc3S)cc2n(C)c1=O,0%,-3%,-4%,-1%,-16%,.
COc1ccc(-c2cc(C(F)F)n3ncc(C(=O)N4CCc5ccccc54)c3n2)cc1,-18%,-73%,100µM*,-15%,59%,?
SMILES,EPAC1 antagonist,BRCA1 expr act,EPAC2 agonist,EPAC1 ag,EPAC2 antag,RGS4 inhibitor
Cc1ccc(OCC(=O)NC(=S)Nc2ccccn2)c(Br)c1,10%,11µM*,2%,-7%,18%,-18%
O=C(O)C1Nc2c(O)cc(Cl)c([N+](=O)[O-])c2C2C=CCC12 (configuration not stated),13µM*,-27%,15%,15%,-17%,?
O=C(CCc1nnc(CCCc2ccccc2)o1)NCCc1ccccc1,-12%,4%,6%,-6%,1%,19%
CC(=O)Nc1ccccc1NC(=O)C/C(C)=N/NC(=O)C(=O)Nc1cccc(Cl)c1C,2%,14%,0%,-6%,7%,-4%
CCOc1cc(CNCc2ccccn2)ccc1OCC(=O)NC1CCCCC1,0%,-16%,2%,8%,-3%,-30%
COc1cc(SC)ccc1C(=O)Nc1ccc(C)cc1C,4%,7.9µM*,24%,-3%,3%,1%
CCN(CC)CCCNC(=O)c1cc(Cl)c(NC(=O)C2=C(C)OCCS2)cc1OC,-13%,-23%,6%,4%,2%,1%
COc1ccc(CNc2nc(-c3ccccc3)nn2C(=O)c2cccs2)cc1,-7%,44%,1%,8%,-3%,-26%
CC(C)OC(=O)c1ccc(NC(=O)c2cncc(Br)c2)cc1,-28%,43%,-7%,-13%,-11%,-16%
Cc1[nH]c2ccccc2c1N=Nc1cccc(C(=O)O)c1,-3%,3.2µM*,1%,15%,-13%,-28%
CC(C)C(NC(=O)C1CCCCC1)C(=O)Nc1ccc2c(c1)OCCO2 (configuration not stated),13%,4.5µM*,-1%,5%,5%,-3%
C/C(=N\OCc1ccc(C#N)cc1)c1ccccc1,8%,?,4%,-8%,1%,-9%
CCc1ccc(O)c(N=Cc2ccccc2O)c1,7%,-23%,1%,1%,3%,-10%
O=C(Nc1ccc2c(c1)COC2=O)c1ccc(Cl)c(Cl)c1,-15%,14µM*,4%,4%,-5%,16%
COc1ccc(CCOC(=O)c2ccc(NC(=O)CC#N)cc2)cc1,-1%,0%,14%,13%,-6%,5%
CC(C)Cn1cnc2c(SCc3ccccc3F)nc(N)nc21,-12%,5.6µM*,-2%,-1%,-3%,8%
O=C1c2cccc3cc([N+](=O)[O-])cc(c23)C(=O)N1/N=C/c1ccc(O)cc1O,79µM*,-6%,0%,5%,-2%,-18%
Nc1nc(-c2cccc(F)c2)cs1,7%,11µM*,-1%,4%,1%,-50%
